About 7,900 targets were measured; listed, in parts, are those with a hit and a random draw of the rest. About 0.6% of all pairs of compound and target were hits.
Key:
Assay in all cases: log2 fold change, soluble protein after heating vs DMSO (PISA); higher = thermal stabilisation; K562 cells, 10 uM, 30 min; active = over 0.2 and 3.5 SD of the protein, either way, in both replicates (recomputed)
[1] = compound: CN1CCN(CCOc2cc(OC3CCOCC3)c3c(Nc4c(Cl)ccc5c4OCO5)ncnc3c2)CC1 [saracatinib]
Summary of the method: (§1)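 K562 cells (2×10^6 cells/mL) were treated with 10 μM compound for 30 min, and aliquots were heated for 3 min over 48°C-58°C. Pooled aliquots were extracted in PBS with 0.5% NP-40 at 4°C, and the supernatant after 21,000xg for 90 min was measured by TMTpro 16plex LC-MS/MS with channel sums equalised. Reported thermal stability, relative to control samples and from duplicates, is a log2 fold change.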

[2] = compound: CN1CCN(c2nc(C3=C(c4c[nH]c5ccccc45)C(=O)NC3=O)c3ccccc3n2)CC1 [sotrastaurin]
Summary of the method: as §1

[3] = compound: CN1CC[C@H](c2c(O)cc(O)c3c(=O)cc(-c4ccccc4Cl)oc23)[C@H](O)C1 [alvocidib]
Summary of the method: as §1

[4] = compound: CN1CCc2c(c3ccccc3n2Cc2ccc(C(=O)NO)cc2)C1 [Tubastatin A]
Summary of the method: as §1

[5] = compound: CNC(=O)C1=CC=CC=C1NC2=NC(=NC=C2Cl)NC3=C(C=C(C=C3)N4CCOCC4)OC
Summary of the method: as §1

[6] = compound: CNC(=O)c1ccc(Nc2ncc(C(F)(F)F)c(NCc3nccnc3N(C)S(C)(=O)=O)n2)cc1 [defactinib]
Summary of the method: as §1

[7] = compound: CNCc1ccc(-c2[nH]c3cc(F)cc4c3c2CCNC4=O)cc1 [rucaparib]
Summary of the method: as §1

[8] = compound: CNc1nc(-c2ccc3c(N)n[nH]c3c2)cc(N2C[C@@H](C(=O)NC3CCCCC3)CC[C@H]2C)n1
Summary of the method: as §1

[9] = compound: COC(=O)N[C@@H](C)CNc1nccc(-c2cn(C(C)C)nc2-c2cc(Cl)cc(NS(C)(=O)=O)c2F)n1 [encorafenib]
Summary of the method: as §1

[10] = compound: COC(=O)[C@H](CCSC)NC(=O)C1=C(C=C(C=C1)NC[C@H](CS)N)C2=CC=CC=C2
Summary of the method: as §1

[11] = compound: COC1=CC=C(C=C1)CN2C=CC3=C2C=C(C=C3)C(=O)NO
Summary of the method: as §1

[12] = compound: CON(C)C(=O)N1N=C(c2cc(F)ccc2F)S[C@@]1(CCCN)c1ccccc1 [filanesib]
Summary of the method: as §1

[13] = compound: CO[C@H]1C[C@@H]2CC[C@@H](C)[C@@](O)(O2)C(=O)C(=O)N2CCCC[C@H]2C(=O)O[C@H]([C@H](C)C[C@@H]2CC[C@H](n3cnnn3)[C@H](OC)C2)CC(=O)[C@H](C)/C=C(\C)[C@@H](O)[C@@H](OC)C(=O)[C@H](C)C[C@H](C)/C=C/C=C/C=C/1C [zotarolimus]
Summary of the method: as §1

[14] = compound: COc1cc(C(=O)O)ccc1NC(=O)[C@@H]1N[C@@H](CC(C)(C)C)[C@](C#N)(c2ccc(Cl)cc2F)[C@H]1c1cccc(Cl)c1F [idasanutlin]
Summary of the method: as §1

[15] = compound: COc1cc(Nc2ncc3c(n2)-c2ccc(Cl)cc2C(c2c(F)cccc2OC)=NC3)ccc1C(=O)O [alisertib]
Summary of the method: as §1

[16] = compound: COc1cc2nc(-c3cc(F)ccc3O)nc(N[C@@H]3CNC[C@H]3C(C)(C)O)c2cc1OC
Summary of the method: as §1

[17] = compound: COc1cc2ncnc(Nc3ccc(F)c(Cl)c3)c2cc1OCCCN1CCOCC1 [gefitinib]
Summary of the method: as §1

[18] = compound: COc1cccc2cc(-c3nc([C@H]4CC[C@H](C(=O)O)CC4)n4ncnc(N)c34)[nH]c12
Summary of the method: as §1

[19] = compound: CS(=O)(=O)CCNCc1ccc(-c2ccc3ncnc(Nc4ccc(OCc5cccc(F)c5)c(Cl)c4)c3c2)o1 [lapatinib]
Summary of the method: as §1

[20] = compound: CS(=O)(=O)N1CCN(Cc2cc3nc(-c4cccc5[nH]ncc45)nc(N4CCOCC4)c3s2)CC1 [pictilisib]
Summary of the method: as §1

Measured: log2 fold change

NUP98 (UniProt P52948)
Chain of UniProt P52948 (P52948 whole entry, looked up): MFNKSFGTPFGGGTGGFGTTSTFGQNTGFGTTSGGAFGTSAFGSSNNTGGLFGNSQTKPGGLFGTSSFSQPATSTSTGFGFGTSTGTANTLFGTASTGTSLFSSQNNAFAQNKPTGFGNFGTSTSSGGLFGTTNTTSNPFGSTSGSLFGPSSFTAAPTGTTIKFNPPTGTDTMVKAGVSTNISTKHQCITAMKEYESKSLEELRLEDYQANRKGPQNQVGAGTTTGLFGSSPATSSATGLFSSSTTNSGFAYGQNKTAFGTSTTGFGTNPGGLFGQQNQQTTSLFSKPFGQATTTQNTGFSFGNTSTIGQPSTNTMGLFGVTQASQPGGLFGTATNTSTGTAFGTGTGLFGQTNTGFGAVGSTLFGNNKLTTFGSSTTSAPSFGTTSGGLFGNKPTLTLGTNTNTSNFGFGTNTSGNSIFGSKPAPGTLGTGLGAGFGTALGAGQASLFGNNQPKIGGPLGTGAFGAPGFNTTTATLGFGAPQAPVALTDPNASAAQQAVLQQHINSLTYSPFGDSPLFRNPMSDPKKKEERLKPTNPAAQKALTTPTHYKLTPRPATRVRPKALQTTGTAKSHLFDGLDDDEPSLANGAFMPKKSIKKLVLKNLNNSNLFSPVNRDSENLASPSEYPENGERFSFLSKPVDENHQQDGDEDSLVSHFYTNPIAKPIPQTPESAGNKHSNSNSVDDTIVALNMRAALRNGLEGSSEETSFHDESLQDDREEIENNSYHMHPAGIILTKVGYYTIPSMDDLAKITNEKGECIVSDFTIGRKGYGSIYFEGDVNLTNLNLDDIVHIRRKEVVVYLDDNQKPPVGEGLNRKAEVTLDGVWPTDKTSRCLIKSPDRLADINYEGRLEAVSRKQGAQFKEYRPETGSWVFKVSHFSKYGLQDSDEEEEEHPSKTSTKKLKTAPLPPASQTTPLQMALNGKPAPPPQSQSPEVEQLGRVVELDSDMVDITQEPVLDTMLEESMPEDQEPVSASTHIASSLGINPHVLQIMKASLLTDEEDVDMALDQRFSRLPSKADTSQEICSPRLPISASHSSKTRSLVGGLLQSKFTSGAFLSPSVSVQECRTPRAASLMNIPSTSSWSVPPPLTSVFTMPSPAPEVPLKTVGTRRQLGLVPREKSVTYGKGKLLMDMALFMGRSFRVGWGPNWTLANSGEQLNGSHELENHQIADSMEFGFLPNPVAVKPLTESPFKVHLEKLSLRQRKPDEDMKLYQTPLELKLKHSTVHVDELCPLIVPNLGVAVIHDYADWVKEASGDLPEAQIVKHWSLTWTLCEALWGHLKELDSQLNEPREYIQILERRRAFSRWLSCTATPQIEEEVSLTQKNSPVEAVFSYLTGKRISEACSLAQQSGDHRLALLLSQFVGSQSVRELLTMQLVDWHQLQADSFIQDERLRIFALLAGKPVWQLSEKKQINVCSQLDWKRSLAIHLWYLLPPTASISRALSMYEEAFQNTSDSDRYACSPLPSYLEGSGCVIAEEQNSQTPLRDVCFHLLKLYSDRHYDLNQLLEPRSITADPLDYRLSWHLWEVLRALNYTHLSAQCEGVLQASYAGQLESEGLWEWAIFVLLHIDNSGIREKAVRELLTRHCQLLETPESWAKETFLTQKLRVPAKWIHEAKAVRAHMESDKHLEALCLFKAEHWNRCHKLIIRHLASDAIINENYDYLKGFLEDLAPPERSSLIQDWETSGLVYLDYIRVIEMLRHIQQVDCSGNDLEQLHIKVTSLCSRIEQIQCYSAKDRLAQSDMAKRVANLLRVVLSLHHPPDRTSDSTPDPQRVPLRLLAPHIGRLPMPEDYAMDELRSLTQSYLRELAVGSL
inactive: [1] -0.019 | [2] -0.072 | [3] -0.063 | [4] 0.041 | [5] 0.018 | [6] -0.12 | [7] 0.063 | [8] -0.037 | [9] 0.039 | [10] -0.053 | [11] -0.003 | [12] 0.045 | [13] 0.009 | [14] 0.061 | [15] 0.007 | [16] 0.047 | [17] 0.026 | [18] -0.057 | [19] 0.02 | [20] 0.027

MRPS5 (UniProt P82675)
inactive: [1] -0.094 | [2] -0.124 | [3] -0.042 | [4] -0.009 | [5] -0.024 | [6] 0.068 | [7] 0.129 | [8] 0.161 | [9] 0.072 | [10] -0.068 | [11] -0.06 | [12] 0.078 | [13] 0.091 | [15] 0.021 | [16] 0.015 | [17] -0.026 | [18] 0.02 | [19] 0.054 | [20] -0.026
active: [14] -0.37

OXSM (UniProt Q9NWU1)
inactive: [1] 0.095 | [2] 0.067 | [3] -0.046 | [4] -0.01 | [5] 0.038 | [6] -0.059 | [7] -0.018 | [8] -0.033 | [9] -0.007 | [10] -0.019 | [11] 0.033 | [12] -0.014 | [13] -0.005 | [14] 0.039 | [15] -0.131 | [16] -0.041 | [17] -0.001 | [18] 0.025 | [19] 0.007 | [20] 0.057

MRPL46 (UniProt Q9H2W6)
active: [5] 0.29
inactive: [1] -0.071 | [2] -0.073 | [3] 0.016 | [4] 0.037 | [6] 0.043 | [7] 0.058 | [8] 0.115 | [9] 0.045 | [10] -0.026 | [11] -0.019 | [12] 0.068 | [13] 0.1 | [14] -0.012 | [15] -0.063 | [16] -0.088 | [17] 0.005 | [18] -0.029 | [19] 0.082 | [20] 0.011

NMNAT1 (UniProt Q9HAN9)
Chain of UniProt Q9HAN9 (Q9HAN9 whole entry, looked up): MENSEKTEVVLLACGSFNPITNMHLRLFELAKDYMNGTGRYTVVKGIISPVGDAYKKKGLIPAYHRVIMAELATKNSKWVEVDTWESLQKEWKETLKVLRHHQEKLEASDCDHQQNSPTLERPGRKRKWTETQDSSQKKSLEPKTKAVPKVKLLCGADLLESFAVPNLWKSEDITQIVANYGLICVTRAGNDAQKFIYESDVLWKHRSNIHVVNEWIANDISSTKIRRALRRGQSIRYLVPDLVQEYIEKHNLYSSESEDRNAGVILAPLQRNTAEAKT
inactive: [1] -0.044 | [2] -0.033 | [3] 0.158 | [4] 0.07 | [5] -0.121 | [6] 0.237 | [7] 0.354 | [8] 0.02 | [9] 0.147 | [10] 0.091 | [11] -0.168 | [12] 0.354 | [13] -0.023 | [14] 0.154 | [15] -0.115 | [16] 0.132 | [17] -0.022 | [18] -0.102 | [19] 0.018 | [20] -0.014

NANS (UniProt Q9NR45)
Chain of UniProt Q9NR45 (Q9NR45 whole entry, looked up): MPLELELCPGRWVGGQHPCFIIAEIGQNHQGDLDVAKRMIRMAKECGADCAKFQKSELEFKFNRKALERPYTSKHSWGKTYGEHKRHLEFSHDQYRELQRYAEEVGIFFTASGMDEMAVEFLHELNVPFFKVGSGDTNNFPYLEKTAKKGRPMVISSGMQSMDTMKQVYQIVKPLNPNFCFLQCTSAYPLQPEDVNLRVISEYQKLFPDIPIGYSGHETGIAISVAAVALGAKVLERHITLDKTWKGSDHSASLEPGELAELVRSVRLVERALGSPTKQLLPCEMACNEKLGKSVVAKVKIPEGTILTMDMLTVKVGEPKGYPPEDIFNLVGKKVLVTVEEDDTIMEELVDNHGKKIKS
inactive: [1] 0.022 | [2] -0.058 | [3] -0.091 | [4] -0.026 | [5] 0.034 | [6] -0.033 | [7] -0.084 | [8] 0.051 | [9] 0.004 | [10] -0.015 | [11] -0.11 | [12] -0.115 | [13] 0.017 | [14] -0.045 | [15] -0.008 | [16] -0.017 | [17] -0.057 | [18] -0.017 | [19] -0.005 | [20] -0.018

NIPSNAP2 (UniProt O75323)
Chain of UniProt O75323 (O75323 whole entry, looked up): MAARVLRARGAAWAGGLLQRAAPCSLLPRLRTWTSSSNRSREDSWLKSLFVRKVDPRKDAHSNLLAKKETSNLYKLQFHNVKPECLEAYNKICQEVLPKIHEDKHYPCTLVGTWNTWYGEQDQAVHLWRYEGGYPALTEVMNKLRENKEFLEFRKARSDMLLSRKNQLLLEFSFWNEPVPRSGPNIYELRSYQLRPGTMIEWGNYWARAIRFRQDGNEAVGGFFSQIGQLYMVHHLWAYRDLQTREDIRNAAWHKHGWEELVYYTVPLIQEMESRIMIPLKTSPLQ
active: [19] 0.224
inactive: [1] -0.017 | [2] -0.082 | [3] 0.031 | [4] -0.019 | [5] 0.104 | [6] -0.003 | [7] -0.085 | [8] -0.08 | [9] -0.028 | [10] 0.033 | [11] 0.074 | [12] -0.065 | [13] 0.008 | [14] -0.022 | [15] 0.003 | [16] 0.007 | [17] 0.045 | [18] -0.038 | [20] 0.079

MRPS25 (UniProt P82663)
inactive: [1] -0.097 | [2] -0.059 | [3] -0.039 | [4] 0.084 | [5] -0.021 | [6] -0.072 | [7] 0.129 | [8] 0.233 | [9] -0.016 | [10] -0.017 | [11] 0.066 | [12] 0.029 | [13] 0.053 | [14] -0.185 | [15] -0.038 | [16] -0.055 | [17] 0.058 | [18] -0.046 | [19] 0.08 | [20] 0.063

NASP (UniProt P49321)
inactive: [1] 0 | [2] -0.045 | [3] -0.08 | [4] 0.012 | [5] 0.073 | [6] -0.085 | [7] -0.11 | [8] -0.041 | [9] 0.001 | [10] -0.004 | [11] 0.01 | [12] -0.009 | [13] 0.05 | [14] -0.021 | [15] -0.03 | [16] 0.029 | [17] 0.001 | [18] -0.023 | [19] -0.023 | [20] 0.007

MORF4L2 (UniProt Q15014)
Chain of UniProt Q15014 (Q15014 whole entry, looked up): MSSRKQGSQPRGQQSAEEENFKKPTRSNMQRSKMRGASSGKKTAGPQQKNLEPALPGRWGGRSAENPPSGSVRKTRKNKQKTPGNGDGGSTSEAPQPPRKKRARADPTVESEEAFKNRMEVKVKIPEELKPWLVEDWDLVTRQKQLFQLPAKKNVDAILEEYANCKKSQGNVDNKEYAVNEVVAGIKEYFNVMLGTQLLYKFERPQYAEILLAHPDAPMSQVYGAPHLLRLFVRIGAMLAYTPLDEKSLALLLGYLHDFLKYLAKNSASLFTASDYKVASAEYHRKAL
inactive: [1] -0.002 | [2] -0.01 | [3] 0.022 | [4] 0.136 | [5] -0.003 | [6] 0.011 | [7] 0.056 | [8] -0.1 | [9] 0.04 | [10] 0.066 | [11] -0.149 | [12] 0.146 | [13] -0.044 | [14] 0.045 | [15] -0.066 | [16] -0.085 | [17] -0.048 | [18] -0.074 | [19] 0.03 | [20] -0.063

NAPG (UniProt Q99747)
Chain of UniProt Q99747 (Q99747 whole entry, looked up): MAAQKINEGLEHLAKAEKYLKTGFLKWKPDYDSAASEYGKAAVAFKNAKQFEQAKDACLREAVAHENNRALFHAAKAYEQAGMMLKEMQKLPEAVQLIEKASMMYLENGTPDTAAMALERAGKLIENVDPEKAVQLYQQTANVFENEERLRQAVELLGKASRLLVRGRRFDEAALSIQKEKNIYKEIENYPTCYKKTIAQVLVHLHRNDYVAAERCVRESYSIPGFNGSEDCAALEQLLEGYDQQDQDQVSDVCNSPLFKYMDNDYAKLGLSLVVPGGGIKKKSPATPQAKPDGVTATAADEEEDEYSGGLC
inactive: [1] -0.028 | [2] -0.075 | [3] -0.137 | [4] 0.048 | [5] 0.031 | [6] -0.159 | [7] 0.044 | [8] 0.053 | [9] 0.052 | [10] -0.028 | [11] 0.046 | [12] -0.046 | [13] 0.052 | [14] -0.001 | [15] -0.005 | [16] -0.066 | [17] 0.025 | [18] -0.089 | [19] 0.029 | [20] -0.008

NOP53 (UniProt Q9NZM5)
inactive: [1] -0.063 | [2] -0.014 | [3] 0.396 | [4] 0.141 | [5] -0.019 | [6] 0.62 | [7] 0.36 | [8] 0.035 | [9] 0.174 | [10] -0.022 | [11] -0.111 | [12] 0.533 | [13] -0.008 | [14] 0.365 | [15] -0.1 | [16] 0.037 | [17] -0.127 | [18] -0.207 | [19] 0.163 | [20] -0.335

OTUD4 (UniProt Q01804)
inactive: [1] -0.031 | [2] -0.017 | [3] 0.036 | [4] -0.018 | [5] -0.014 | [6] 0.054 | [7] 0.136 | [8] 0.019 | [9] 0.036 | [10] 0.001 | [11] -0.122 | [12] 0.182 | [13] 0.022 | [14] 0.063 | [15] -0.106 | [16] -0.062 | [17] 0.039 | [18] 0.013 | [19] 0.095 | [20] -0.025

MMS19 isoform 8 (UniProt Q96T76)
Chain of UniProt Q96T76 (Q96T76 whole entry, looked up): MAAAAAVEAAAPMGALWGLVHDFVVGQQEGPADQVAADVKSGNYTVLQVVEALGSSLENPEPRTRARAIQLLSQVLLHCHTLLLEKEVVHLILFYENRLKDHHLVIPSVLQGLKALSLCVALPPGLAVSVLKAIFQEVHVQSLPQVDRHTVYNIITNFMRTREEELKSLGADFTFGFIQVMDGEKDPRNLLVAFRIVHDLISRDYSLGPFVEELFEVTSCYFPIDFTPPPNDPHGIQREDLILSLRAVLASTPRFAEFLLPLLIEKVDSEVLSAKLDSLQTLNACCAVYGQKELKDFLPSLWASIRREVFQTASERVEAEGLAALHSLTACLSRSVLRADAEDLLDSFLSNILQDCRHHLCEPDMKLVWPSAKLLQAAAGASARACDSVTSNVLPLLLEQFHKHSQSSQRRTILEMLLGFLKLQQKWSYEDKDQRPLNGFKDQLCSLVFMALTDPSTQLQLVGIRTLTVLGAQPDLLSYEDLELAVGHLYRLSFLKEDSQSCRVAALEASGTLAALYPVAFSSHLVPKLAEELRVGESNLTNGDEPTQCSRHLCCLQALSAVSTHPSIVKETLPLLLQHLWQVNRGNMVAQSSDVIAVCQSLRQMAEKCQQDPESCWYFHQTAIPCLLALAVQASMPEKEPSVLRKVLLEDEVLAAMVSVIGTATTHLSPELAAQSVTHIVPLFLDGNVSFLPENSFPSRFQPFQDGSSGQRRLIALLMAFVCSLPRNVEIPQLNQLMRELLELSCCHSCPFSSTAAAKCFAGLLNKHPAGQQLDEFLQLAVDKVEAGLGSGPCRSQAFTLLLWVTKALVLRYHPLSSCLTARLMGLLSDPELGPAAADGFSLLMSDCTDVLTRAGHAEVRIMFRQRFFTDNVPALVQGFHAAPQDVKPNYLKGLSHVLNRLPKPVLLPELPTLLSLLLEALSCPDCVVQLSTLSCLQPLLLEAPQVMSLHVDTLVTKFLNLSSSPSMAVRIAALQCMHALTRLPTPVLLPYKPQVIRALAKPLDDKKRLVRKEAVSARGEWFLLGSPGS
inactive: [1] -0.013 | [2] -0.156 | [3] -0.115 | [4] -0.071 | [5] 0.003 | [6] -0.127 | [7] 0.052 | [8] -0.003 | [9] 0.099 | [10] -0.008 | [11] -0.094 | [12] -0.036 | [13] 0.037 | [14] -0.014 | [15] -0.019 | [16] 0.06 | [17] 0.026 | [18] 0.019 | [19] -0.021 | [20] -0.008

PAFAH1B3 (UniProt Q15102)
Chain of UniProt Q15102 (Q15102 whole entry, looked up): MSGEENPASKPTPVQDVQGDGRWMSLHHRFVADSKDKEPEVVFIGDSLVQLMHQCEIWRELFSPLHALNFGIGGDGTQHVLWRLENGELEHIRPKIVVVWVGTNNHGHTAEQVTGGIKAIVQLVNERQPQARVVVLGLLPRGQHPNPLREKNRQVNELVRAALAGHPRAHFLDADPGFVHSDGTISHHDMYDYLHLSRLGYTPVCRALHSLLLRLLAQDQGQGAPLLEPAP
inactive: [1] -0.109 | [2] -0.034 | [3] -0.082 | [4] 0.026 | [5] 0.001 | [6] 0.021 | [7] 0.049 | [8] 0.002 | [9] -0.006 | [10] -0.071 | [11] -0.01 | [12] -0.024 | [13] 0.037 | [14] -0.033 | [15] -0.044 | [16] 0.03 | [17] 0.043 | [18] 0.057 | [19] -0.054 | [20] 0.079

NOLC1 isoform 2 (UniProt Q14978)
inactive: [1] -0.007 | [2] -0.036 | [3] -0.206 | [4] 0.153 | [5] -0.122 | [7] -0.025 | [8] -0.089 | [9] -0.007 | [10] 0 | [11] 0.016 | [12] 0.21 | [13] 0.015 | [14] 0.199 | [15] -0.112 | [16] -0.093 | [17] 0.041 | [18] 0.104 | [19] 0.052 | [20] 0.056
active: [6] -0.346

From the supplement of paper PMC10849652
